Bioassay records as filed in PubChem.
Sampled rows, rich in hits. Any-hit rate of the full collection: about 1.4%.
GSIS activator: GLuc luminescence reporter in INS-1E cells, primary screen for activators of glucose-dependent secretion of insulin. activation, % at 16.6 µM. 370,000 compounds, 0.61% hits. INS-1E GLuc reporter insulin secretion, 2-3 h;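 active means lowest replicate activation of at least 40%, so every replicate reaches that level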
MLL AF4-AF9 inh: inhibitors of AF4 peptide binding to AF9, primary screen, biochemical, AlphaScreen, biotin-AF4 peptide, FLAG-AF9, single point. 350,000 compounds, 0.47% hits. inhibition, % at 10 µM;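 active means every replicate reaching a set inhibition limit, whatever the replicate mean, cut at about 25% in these data; inconclusive means mean inhibition reaches that limit but some replicates miss it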
RAD52 anneal inh: RAD52 DNA annealing inhibitors, primary screen, biochemical, FRET, single point, set 2 | recombinant RAD52 DNA annealing, FRET fluorescence | inhibition, % at 18.7 µM | 360,000 compounds, 0.46% hits;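 active means every replicate showing at least 50% inhibition; inconclusive means mean inhibition at least 50% but not in every replicate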
ERAP1 inh: human ERAP1 aminopeptidase inhibitors, primary screen, biochemical, single point, plate reader; Endoplasmic reticulum aminopeptidase 1 (Homo sapiens), Q9NZ08; recombinant ERAP1, Leu-AMC fluorescence, 60 min; inhibition, % at 10.7 µM; 340,000 compounds, 0.15% hits; AID 652197, 2013;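 active means mean replicate inhibition of at least 30%, or all replicates individually reaching that 30% level; inactive means mean below 30% and not every replicate reaching it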
PGC1a acetyl inh: inhibitors of PGC1a acetylation signal, primary screen, cell-based, U2OS, AlphaScreen, inhibitor mode | AlphaScreen anti-acetyl-lysine; with virally co-expressed GCN5 acetyltransferase | inhibition, % at 15.6 µM | 350,000 compounds, 0.17% hits | AID 651687, 2012;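 active means every replicate shows inhibition of at least 40%; inconclusive means mean inhibition at least 40% but some replicate below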
RAD54 branch: inhibitors of human RAD54 branch migration, primary screen, biochemical, fluorescence, single point; inhibition, % at 10.4 µM; DNA repair and recombination protein RAD54-like (Homo sapiens), Q92698; 360,000 compounds, 0.14% hits; RAD54 Holliday junction branch migration, FAM/BHQ fluorescence;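 active means mean normalized replicate activity at least 40 and at least half of replicates scoring 40 or more; inconclusive means only one of the two criteria met; inactive means mean below 40 and under half of replicates reaching 40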;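 further: inhibitors cause a drop in the FAM fluorescence signal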
Target sequence (Q92698 whole entry, looked up): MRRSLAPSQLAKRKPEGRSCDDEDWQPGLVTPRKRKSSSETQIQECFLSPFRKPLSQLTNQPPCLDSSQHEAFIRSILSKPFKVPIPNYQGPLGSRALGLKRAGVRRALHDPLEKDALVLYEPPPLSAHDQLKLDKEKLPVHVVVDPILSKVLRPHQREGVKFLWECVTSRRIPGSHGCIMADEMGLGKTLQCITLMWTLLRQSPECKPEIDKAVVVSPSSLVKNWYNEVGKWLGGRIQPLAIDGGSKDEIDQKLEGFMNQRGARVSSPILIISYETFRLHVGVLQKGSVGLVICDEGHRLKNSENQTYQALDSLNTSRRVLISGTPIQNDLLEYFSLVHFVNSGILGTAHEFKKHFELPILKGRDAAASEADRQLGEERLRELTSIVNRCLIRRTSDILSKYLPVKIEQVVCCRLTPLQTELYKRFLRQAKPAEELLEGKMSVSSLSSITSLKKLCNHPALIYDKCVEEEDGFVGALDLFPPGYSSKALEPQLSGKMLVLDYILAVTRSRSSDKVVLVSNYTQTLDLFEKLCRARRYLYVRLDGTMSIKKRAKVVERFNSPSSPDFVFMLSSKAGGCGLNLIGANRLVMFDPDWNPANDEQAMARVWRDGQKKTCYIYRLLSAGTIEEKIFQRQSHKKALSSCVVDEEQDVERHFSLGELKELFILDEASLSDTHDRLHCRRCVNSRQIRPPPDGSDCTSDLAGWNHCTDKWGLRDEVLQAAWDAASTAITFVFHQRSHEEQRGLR
Rad54 DNA ctr: DNA binding of candidate compounds, dose response, artefact control for RAD54 inhibitor project, biochemical, fluorescence polarization, cherry-pick | shares compounds with RAD54 branch | Acridine orange-DNA displacement, 20 min | AC50, µM (top dose mostly 35 µM) | 460 compounds, 8% hits;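 active means signal drop giving an AC50 within twice the top valid tested concentration of each sample, actives reach about 35 µM in these data; inactive means activity opposite to expected, plus the rest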;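 further: polarization loss reports compound binding to salmon sperm DNA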
DNA binder FP: DNA-binding compounds via dye displacement, dose response, artefact control for RAD52 inhibitor project, biochemical, fluorescence polarization, cherry-pick. AID 652128, 2013. AC50, µM. shares compounds with RAD52 anneal inh. 1,000 compounds, 8% hits. Salmon sperm DNA/acridine orange FP displacement;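 active means fitted half-maximal concentration for signal loss at or below twice the highest dose tested, in every separate run, actives reach about 64 µM in these data; inconclusive means runs disagree, or flat partial signal loss, or poor fit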
A number is an active result; - = inactive; ? = inconclusive; . = no result shown.

SMILES	GSIS activator	MLL AF4-AF9 inh	RAD52 anneal inh	ERAP1 inh	PGC1a acetyl inh	RAD54 branch	Rad54 DNA ctr	DNA binder FP
CCOC(=O)c1cnc2c(C)cc(C)cc2c1NCCCN1CCOCC1	-	-	68	-	-	93	-	-
CN1/C(=C\C(=O)c2cccnc2)C(C)(C)c2ccccc21	-	-	-	-	.	.	.	.
Oc1ccccc1C=NCCN=Cc1ccccc1O	-	-	-	.	-	.	.	.
COc1ccc(Nc2cc(C(=O)NCCCN3CCOCC3)c3ccccc3n2)cc1OC	-	.	.	.	-	-	.	.
CNC(=S)N(CCc1cccc(C)c1)Cc1cc2cc(OC)c(OC)cc2[nH]c1=O	-	-	-	-	.	.	.	.
CCN(CC)CCCNC(=O)c1cc2c(-c3ccc(Cl)cc3)nn(C)c2s1	-	-	-	-	.	?	-	.
CCN(CC)CCCNC(=O)c1ccc2c3n(nc2c1)-c1ccc(Cl)cc1CO3	-	-	65	-	-	52	-	-
Clc1ccc2[nH]c3c(NCCCN4CCOCC4)ncnc3c2c1	.	.	.	.	-	?	-	.
Cc1ccc(C(CC(=O)c2ccc(Cl)cc2)C(=O)O)cc1 (stereo not drawn)	-	-	-	-	-	-	.	.
COC(=O)c1nc(Cl)c(Cl)c(N)c1Cl	-	-	-	-	.	.	.	.
C[C@@H]1CN([C@@H](C)CO)C(=O)c2cc(NC(=O)Nc3ccc4c(c3)OCO4)ccc2O[C@@H](C)CCCCO[C@@H]1CN(C)Cc1ccc2c(c1)OCO2	-	-	-	-	-	-	.	.
COc1cc(Cl)c(S(=O)(=O)N2CCCC2)cc1Cl	-	-	-	-	.	.	.	.
COC(=O)c1c(NC(=O)c2ccc(S(=O)(=O)N3CC(C)OC(C)C3)cc2)sc2c1CCN(C)C2 (stereo not drawn)	-	-	51	-	-	50	-	-
CCCC(=O)Nc1ccc2c(c1)C(=O)N(C)C[C@H](OC)[C@H](C)CN(C(C)=O)[C@@H](C)CO2	-	-	-	-	-	-	.	.
COc1ccc2oc3cc(NCCN(C)C)ccc3c(=O)c2c1	-	-	79	-	-	86	-	-
CN(C)CCCNc1c2c(nc3ccccc13)CCC2	-	-	78	-	-	67	-	-
COc1ccc(CCNC(=O)c2cc3c(=O)n4ccccc4nc3n(CCCN3CCOCC3)c2=N)cc1OC	-	-	54	-	.	?	-	-
COc1ccc(CCNc2c3ccccc3nc3ccccc23)cc1OC	-	-	83	-	-	100	-	-
NC(=O)CN1CCN(CCN2C(=O)c3cccc4cccc(c34)C2=O)CC1	-	-	-	-	-	58	-	-
COc1ccc(Nc2c3ccccc3nc3ccccc23)cc1	-	-	73	-	.	101	27µM	11µM
Cc1cccc(-c2cc(N3CCCN(C)CC3)n3nccc3n2)c1	-	30	103	-	-	?	-	-
c1ccc2c(NCCc3c[nH]c4ccccc34)c3ccccc3nc2c1	-	44	97	-	.	93	36µM	41µM
CCCN1CCN(C(=S)Nc2ccc3nc(N4CCN(CC)CC4)cc(C)c3c2)CC1	-	-	89	-	-	62	-	-
CCOC(=O)c1c(-c2ccccc2)oc2ccc(OCC(O)CN(C)C)cc12 (stereo not drawn)	-	-	-	-	-	-	.	-
CCCCNC(=O)O[C@H]1C[C@@H]2CCN3C(=O)CCC[C@H]([C@H]1CC)[C@H]23	-	-	-	-	-	-	.	.
O=C(NCCCN1CCCC1)c1cc2c(Cl)nc3ccccc3c2s1	-	-	63	-	-	?	-	42µM
